Assay results as given in PubChem BioAssay (NCI).
This is part of a sample that, as a whole, favours compounds with a hit. Of some 83,000 tested, about 20% had one in any assay.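 Activity criterion: percent growth below 10, measured after cells in 96-well plates were exposed to a single compound concentration for 48 hours.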 Unmarked numbers belong to inactive results. Calls of active or inactive are those of the source.

Experiments:
Experiment in all cases: NCI-60 one-dose screen, 48 h (100 = growth as untreated, 0 = no growth, -100 = all killed)
Settings in all cases: 10 µM unless noted
SR leukemia = test system: SR leukemia
OVCAR-8 ovarian = test system: OVCAR-8 ovarian
OVCAR-5 ovarian = test system: OVCAR-5 ovarian
OVCAR-4 ovarian = test system: OVCAR-4 ovarian
SK-OV-3 ovarian = test system: SK-OV-3 ovarian
IGROV1 ovarian = test system: IGROV1 ovarian
OVCAR-3 ovarian = test system: OVCAR-3 ovarian
HS 578T breast = test system: HS 578T breast
NCI/ADR-RES ovarian = test system: NCI/ADR-RES ovarian
T-47D breast = test system: T-47D breast
BT-549 breast = test system: BT-549 breast
MDA-MB-435 melanoma = test system: MDA-MB-435 melanoma
SW-620 colon = test system: SW-620 colon
MCF7 breast = test system: MCF7 breast
HCT-116 colon = test system: HCT-116 colon
HCC-2998 colon = test system: HCC-2998 colon
KM12 colon = test system: KM12 colon
RPMI-8226 leukemia = test system: RPMI-8226 leukemia

Row | Compound | growth (SR leukemia) | growth (OVCAR-8 ovarian) | growth (OVCAR-5 ovarian) | growth (OVCAR-4 ovarian) | growth (SK-OV-3 ovarian) | growth (IGROV1 ovarian) | growth (OVCAR-3 ovarian) | growth (HS 578T breast) | growth (NCI/ADR-RES ovarian) | growth (T-47D breast) | growth (BT-549 breast) | growth (MDA-MB-435 melanoma) | growth (SW-620 colon) | growth (MCF7 breast) | growth (HCT-116 colon) | growth (HCC-2998 colon) | growth (KM12 colon) | growth (RPMI-8226 leukemia)
1 | COc1ccc(-n2c(COc3ccc(F)cc3)n[nH]c2=S)cc1 | 120% | 112% | 110% | 105% | 109% | 96.4% | 103% | 108% | 103% | 101% | 181% | 105% | 104% | 107% | 101% | 113% | 110% | –
2 | COc1cc2c(cc1OC)-c1cc(OC)c(OC)cc1C(CN(C)C)C2 (stereo not drawn) | 53.9% [100 µM] | – | 86% [100 µM] | -20.7% [100 µM] (active) | 6.96% [100 µM] (active) | 60.7% [100 µM] | 59.9% [100 µM] | 10.3% [100 µM] | 26.9% [100 µM] | 69.3% [100 µM] | 45.8% [100 µM] | 63.8% [100 µM] | 82.4% [100 µM] | 62% [100 µM] | 70.7% [100 µM] | 85.6% [100 µM] | 82.1% [100 µM] | 67.7% [100 µM]
3 | CCN(CC)CC(=O)Nc1c(C)ccc(N)c1C | 151% | 105% | 99.2% | 99.1% | 96.7% | 95.4% | 109% | 105% | 99.2% | 96.6% | 97.2% | 99.8% | 104% | 92.4% | 84% | 96.8% | – | –
4 | Cc1ccccc1Nc1n[nH]c(Cc2ccccc2)n1 | 99.7% | 98.1% | 111% | 112% | 105% | 107% | 106% | 98.9% | 106% | 101% | 105% | 107% | 102% | 99.1% | 99.9% | 100% | – | –
5 | O=[N+]([O-])c1ccc(Sc2nc(Cl)nc(NC3CCCC3)n2)cc1 | -28.3% [100 µM] (active) | – | -90.5% [100 µM] (active) | – | -100% [100 µM] (active) | -67.8% [100 µM] (active) | -100% [100 µM] (active) | 11.7% [100 µM] | -49.1% [100 µM] (active) | -35.4% [100 µM] (active) | -97.1% [100 µM] (active) | -95.9% [100 µM] (active) | -63.1% [100 µM] (active) | -84.9% [100 µM] (active) | -94.3% [100 µM] (active) | -86.5% [100 µM] (active) | -96.9% [100 µM] (active) | -7.18% [100 µM] (active)
6 | O=C(CC(=O)c1cccc(Cl)c1)c1cccc(Cl)c1 | 2.96% (active) | 21.9% | 46.8% | 42% | 47.5% | 34.1% | 32% | 73.6% | 8.52% (active) | 37.2% | 47.6% | 47.9% | 30.7% | 25.4% | 19.8% | 35% | 41.9% | –
7 | O/N=C/c1ccncc1 | 107% | 107% | 116% | – | 100% | – | 113% | 107% | 105% | 97.3% | 117% | 100% | 102% | 97.3% | 118% | 102% | 105% | 94%
8 | Cc1ccc2c(C)c3c(ccc4ccccc43)c[n+]2c1 | 58.2% | 52.5% | 90.3% | – | 83.8% | 60.6% | – | 77.8% | 95.9% | -8.02% (active) | 37% | 83.2% | 83.1% | 35.7% | 81.7% | 72.6% | 28.6% | 47.8%
9 | N/C(=N\O)c1ncc(-c2ccc(C(F)(F)F)cc2)c(NC2CCCCCC2)n1 | -48.8% [100 µM] (active) | – | -76.5% [100 µM] (active) | -6.06% [100 µM] (active) | -17.8% [100 µM] (active) | -77.2% [100 µM] (active) | -95% [100 µM] (active) | -43.3% [100 µM] (active) | -61.8% [100 µM] (active) | -57.3% [100 µM] (active) | -93.2% [100 µM] (active) | -84.2% [100 µM] (active) | -67.4% [100 µM] (active) | -92.8% [100 µM] (active) | -95.8% [100 µM] (active) | -95.6% [100 µM] (active) | -90.1% [100 µM] (active) | -35.7% [100 µM] (active)
